This note sets out measurements from the OligoGym collection.
Also: reference of the scale not given here.

The target of one experiment is NPSR1. Nature of the experiment: pooled miR-30 sensor sort-seq; sequence = guide strand. The note with it: shRNA.
Sequence TTTCAGTGCAAGCCACTGGGGA came in with a sensor-assay potency score (higher = more potent) of -0.49. Still for that read-out and setting: next, TTGCTTTTAATCCAAATAGTTC: -1.33. Sequence TTTTAATCCAAATAGTTCGGAT registered a sensor-assay potency score (higher = more potent) of -0.423. TGAATCGCCAATTAATATCTGT gave a sensor-assay potency score (higher = more potent) of -0.0374. On the same count and under the same terms, next, TTAAAGGAGTAGTAGAAGGAAC: -1.01.

The target of a further experiment is NR3C1. The description is as above. The note with it: shRNA.
TTCAGGTTCAATAACCTCCAAC gave a sensor-assay potency score (higher = more potent) of -0.915. The same measure, in the same setting: next, TAGGGTTTTATAGAAGTCCATC: -1.08; TTCATCTATCAACAGGTCTGAT: -0.68; TTTTCTTCGAATTTTATCGATG: -1.06.

In turn, TTGACAAAACCAGATCTCCATT registered a sensor-assay potency score (higher = more potent) of -1.1. Same read-out and setting: next, TTCACCTACAGCTACAGTCAGG: -1.07; TTGAAGAAAACTTTACAGCTTC: 0.56; TAGAATATTGACACACTTGAAT: -0.527. Still for that read-out and setting: next, TTGAGCGTAGTCATGATCCTCC: 0.514; TGACTTATTATTGACAACGAAG: -1.46; TTACATTGGTCGTACATGCAGG: -0.108. Still for that read-out and setting: next, TAGAAAAAACTGTTCGACCAGG: -0.371.

The target of a further experiment is NR4A3. The description is as above. The conditions noted are these: shRNA.
Take TTGCATAGCTCTTCGACTCTCT: the sensor-assay potency score (higher = more potent) was 0.177. For TCTTGTTGCATAGCTCTTCGAC, the sensor-assay potency score (higher = more potent) is -0.437. Still for that read-out and setting: next, TTGAAGTACATGGAGGTGCTGG: -0.481. Consider TTTTTCTGCACTGTTCTCTTGA, for which the sensor-assay potency score (higher = more potent) was found to be 0.598.

Sequence TATCTGTACGGACAACTTCTTT yielded a sensor-assay potency score (higher = more potent) of -1.

Turning to TCCAACACTGAGACACTTCTGA, the sensor-assay potency score (higher = more potent) was -0.139.

For TAAGTAATGTCTGATCTTCTTT, the sensor-assay potency score (higher = more potent) is -0.546.

In the case of TGGTCTTTTAAACTGCTTGTGA, the sensor-assay potency score (higher = more potent) is -0.937. TAAACTGCTTGTGATCTTGTTG had a sensor-assay potency score (higher = more potent) of -0.255. For the sequence ATCGACAGTACTGACATCGGTT, the sensor-assay potency score (higher = more potent) is -0.324. Take TAATGTCTGATCTTCTTTGGGG: the sensor-assay potency score (higher = more potent) was determined as 0.115.

The next experiment addresses NRGN. Described as above. The note with it: shRNA.
Turning to TTGCATAAACAAGAGAGCTGGA, the sensor-assay potency score (higher = more potent) stood at 0.0661. For the sequence TTTGCATAAACAAGAGAGCTGG, the sensor-assay potency score (higher = more potent) is -0.297.

Consider TATTGTTCACATTCCAACCCAG, for which the sensor-assay potency score (higher = more potent) was -0.138. In the case of TCTAGAATGTCGTCGTCCGGCT, the sensor-assay potency score (higher = more potent) was -0.833. On the same count and under the same terms, next, TAGAATGTCGTCGTCCGGCTTG: -0.236. The same measure, in the same setting: next, TCTTTATCTTCTTCCGCGCCAT: -0.595. The sequence TTTCTTTAAGTGAGTGTGCTTG gave a sensor-assay potency score (higher = more potent) of -0.361. In turn, TTTATCTTCTTCCGCGCCATGT yielded a sensor-assay potency score (higher = more potent) of -1.14.

TGTCTAGAATGTCGTCGTCCGG returned a sensor-assay potency score (higher = more potent) of -1.75. Same read-out and setting: next, TTTAGCTGCGCACAGAACGAAA: -1.54. The sequence TCGTCGTCCGGCTTGGAGCAGG came in with a sensor-assay potency score (higher = more potent) of -0.878.

TATCTTCTTCCGCGCCATGTGG showed a sensor-assay potency score (higher = more potent) of -1.11.
